# Results reported in PubChem BioAssay (NCATS).
# Results filed as inconclusive are left out. Entries that show only a call come without a potency. The source made the active and inactive calls. Unless noted, calls follow the shape of the dose curve; as a rule, active = well fitted curve in the direction sought with a large enough effect; inconclusive = small, poorly fitted or top-dose-only effect, or another doubt; inactive = no such curve, though single readings can be large; an effect the other way counts as inactive or inconclusive.
# Key:
# [1] = Confirmatory qHTS for VERO E6 Cytotoxicity Assay: Counterscreen for SARS-CoV-2 CPE Assay (AID 1508605; calls by dose curve; also: nearly all actives have a fitted effect of over 60% in size)
# [2] = Confirmatory qHTS for activators (rescue) of SARS-CoV-2 Cytopathic Effect (CPE) (AID 1508606; calls by dose curve; also: potency is read from the fitted curve at half-maximal effect; nearly all actives have a fitted effect of over 70% in size)
# HEK293T = experiment: qHTS assay to identify novel small-molecules to repurpose for Merkel cell carcinoma treatment (AID 1296009); conditions: MCC and control cell lines, CellTiter-Glo viability, 72 h; at 44.8 µM (top of the series) unless noted; also: nearly all actives have a fitted effect of over 60% in size
# Method in brief: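 CellTiter-Glo luminescence after 72 hr compound exposure at 37 degree celsius gave cell viability. Libraries NPC and MIPE were run as 8- and 11-point dose responses; RLUs normalized to DMSO (negative) and no-cell (cytotoxicity) controls.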
# [3] = qHTS to identify inhibitors of the type 1 interferon - major histocompatibility complex class I in skeletal muscle: primary screen against the NCATS Mechanism Interrogation Plate v5.0 (MIPE) Libary (AID 1347411); also: nearly all actives have a fitted effect of over 65% in size
# Method in brief: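 HLA-B HiBit myoblasts, dexamethasone-free medium + 4 ng/ml IFN-b, 24 h compound, 11-pt 1:3 from 46 uM final. Readout: Nano-Glo HiBiT lytic luminescence after 10 min lysis, RT.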
# [4] = Cytotoxicity counterscreen for inhibitors of SARS-CoV-2 cell entry (AID 1645845; calls by dose curve; also: nearly all actives have a fitted effect of over 50% in size)
# Method in brief: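 Counterscreen run in the same HEK293-ACE2 line as the pseudotyped-particle entry assay, without particles. Viability after 48 h at 37 C was read as ATP luminescence, scaled between cell-containing and cell-free wells.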
# [5] = HPAF-II Cancer Cell Toxicity qHTS against the NCATS CANVASS Library (AID 1347346); also: nearly all actives have a fitted effect of over 55% in size
# Method in brief: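 1000 HPAF-II cells/well; 4 h pre-incubation; 11-pnt compound titration; 72 h, 37 degrees C/5% CO2; CellTiter-Glo, 15 min RT; luminescence read.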
# [6] = UWB1.289 Cancer Cell Toxicity qHTS against the NCATS CANVASS Library (AID 1347347); also: nearly all actives have a fitted effect of over 60% in size
# Method in brief: (§1)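 Cells were seeded at 1000 per well, allowed 4 h at 37 degrees C/5% CO2, then pin-treated with an 11-point compound series. After 72 h, viability was read as CellTiter-Glo luminescence following 15min at room temperature.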
# [7] = OV-SAHO Cancer Cell Toxicity qHTS against the NCATS CANVASS Library (AID 1347348); also: nearly all actives have a fitted effect of over 55% in size
# Method in brief: as §1
# [8] = SW1088 Cancer Cell Toxicity qHTS against the NCATS CANVASS Library (AID 1347350); also: nearly all actives have a fitted effect of over 75% in size
# Method in brief: as §1
# [9] = U-118MG Cancer Cell Toxicity qHTS against the NCATS CANVASS Library (AID 1347351)
# Method in brief: as §1
# [10] = COV-362 Cancer Cell Toxicity qHTS against the NCATS CANVASS Library (AID 1347352)
# Method in brief: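 1000 cells/well, 4 h pre-incubation 37 °C/5% CO2; 11-pnt titration; 72 h; CellTiter-Glo 15 min RT, luminescence.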
# [11] = HPAF-II 24hr Apoptosis Induction qHTS against the NCATS CANVASS Library (AID 1347356)
# Method in brief: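 500 HPAF-II cells/well; compounds in 11-pnt qHTS; 24 h, 37 C/5% CO2; Caspase-Glo 3/7 added, 15 min RT dark; luminescence read. Doxorubicin control.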
# [12] = HEK293 18hr Apoptosis Induction qHTS against the NCATS CANVASS Library (AID 1347357)
# Method in brief: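 HEK293 cells (500/well, DMEM + 10% FBS) treated with an 11-point series for 18 h at 37 degrees C. Caspase-3/7 activity read by Caspase-Glo luminescence after 15 min at room temperature.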
# [13] = HPAF-II 12hr Apoptosis Induction qHTS against the NCATS CANVASS Library (AID 1347358)
# Method in brief: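 Caspase-Glo 3/7 luminescence (DEVD substrate) reports caspase activity in HPAF-II cells after 12 h compound treatment at 37 degrees C. Compounds were tested in an 11-point series. Doxorubicin served as control.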
# [14] = HEK293 24hr Apoptosis Induction qHTS against the NCATS CANVASS Library (AID 1347359)
# Method in brief: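 HEK293 cells, 500 per well, exposed to an 11-point compound series for 24 hours at 37 degrees C. Caspase 3/7 activity read by Caspase-Glo luminescence (DEVD substrate) after 15 min at room temperature.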
# [15] = HPAF-II 18hr Apoptosis Induction qHTS against the NCATS CANVASS Library (AID 1347360)
# Method in brief: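 HPAF-II cells at 500/well were exposed for 18 h at 37 C to an 11-point compound series. Caspase-3/7 activity was read by Caspase-Glo luminescence after 15 min at RT.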
# [16] = HEK293 12hr Apoptosis Induction qHTS against the NCATS CANVASS Library (AID 1347361)
# Method in brief: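 HEK293 cells (500/well) were exposed to an 11-point qHTS concentration series for 12 hours at 37 degrees C. Caspase-3/7 activity was then read by DEVD-substrate luciferase luminescence after 15 min at room temperature.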
# [17] = system: NAD(P)H diaphorase (Clostridium kluyveri); experiment: Diaphorse counterscreen qHTS: Assay Interference Panel against the NCATS CANVASS Library (AID 1347362)
# Method in brief: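 Clostridium kluyveri diaphorase in PBS + 0.01% Tween-20 preincubated 15 min with compounds. Resazurin and NADH then added for 5 min at room temperature in the dark; resorufin fluorescence read (ex 525, em 598).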
# [18] = target: Luciferin 4-monooxygenase (Photinus pyralis) (UniProt P08659); experiment: Firefly luciferase counterscreen qHTS: Assay Interference Panel against the NCATS CANVASS Library (AID 1347363)
# Method in brief: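 Purified P. pyralis luciferase (0.04 ug/mL, 4x reagent) added to Tris-acetate buffer with 0.013 mM D-luciferin, 0.013 mM ATP and 13.3 mM Mg-acetate; compounds preincubated 15 min, then luminescence read after 5 min, RT.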
# [19] = Primary qHTS to identify inhibitors of SARS-CoV-2 cell entry (AID 1645846; calls by dose curve; also: nearly all actives have a fitted effect of over 45% in size); conditions: activity change, negative = inhibition: at 57.1 µM (top of the series) unless noted
# Method in brief: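 HEK293 cells stably expressing human ACE2, pre-treated 1 h with compound, then infected with MLV particles pseudotyped with Wuhan-Hu-1 spike (C-terminal 19-aa truncation). Luciferase luminescence after 48 h at 37 °C, normalised to spike PP and bald PP.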
# Luciferin 4-monooxygenase (Photinus pyralis), sequence (P08659 whole entry, looked up): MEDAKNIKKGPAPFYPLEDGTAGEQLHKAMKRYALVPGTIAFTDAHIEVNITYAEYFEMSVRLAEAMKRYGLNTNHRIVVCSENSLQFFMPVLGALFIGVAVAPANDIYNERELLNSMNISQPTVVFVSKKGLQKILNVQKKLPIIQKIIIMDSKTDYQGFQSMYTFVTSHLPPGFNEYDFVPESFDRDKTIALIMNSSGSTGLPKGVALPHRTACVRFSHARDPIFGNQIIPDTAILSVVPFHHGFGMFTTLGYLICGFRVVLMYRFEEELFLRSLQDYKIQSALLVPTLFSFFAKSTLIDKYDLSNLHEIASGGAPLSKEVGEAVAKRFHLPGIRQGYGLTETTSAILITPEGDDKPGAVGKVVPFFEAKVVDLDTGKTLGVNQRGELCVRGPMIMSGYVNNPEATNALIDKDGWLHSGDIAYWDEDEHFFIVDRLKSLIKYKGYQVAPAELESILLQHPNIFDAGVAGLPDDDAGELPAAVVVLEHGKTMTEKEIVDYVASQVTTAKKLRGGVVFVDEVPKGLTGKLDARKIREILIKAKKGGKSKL
smiles,measurement,setting,value
CN1CCCCC1Cn1cc(C(=O)c2cc([N+](=O)[O-])ccc2I)c2ccccc21 (stereo not drawn),Potency,[1],inactive
same,Potency,[2],10 µM (active)
CN1CCN(c2nc3ccccc3nc2Cl)CC1,outcome,HEK293T,inactive
C=C1C[C@]2(O)[C@@]3(C)CCC(=O)C(C)(C)C3=C(O)C(=O)[C@@]2(C)[C@@H]2C(=O)O[C@@](C)(C(=O)OC)C(=O)[C@@]12C,outcome,HEK293T,inactive [at 17.4 µM]
COc1ccc2c(c1)c(CCN(C)C)cn2S(=O)(=O)c1ccccc1,Potency,[1],inactive
COc1cc(C(=O)N2CC[C@@H](O)[C@@H](N)C2)cc2nc(-c3cc4ccccc4n3CC3CC3)n(C)c12,Potency,[3],inactive
same,Potency,[4],inactive
CN1CCC2=C(C1)c1ccccc1Cc1ccccc12,Potency,[4],inactive
CN1C(=O)[C@]23CC4C(C)(C)[C@@]5(C[C@@]41CN2CC[C@@]3(C)O)C(=O)Nc1c5ccc2c1OC=CC(C)(C)O2 (stereo partly drawn),Potency,[5],inactive
same,Potency,[6],inactive
same,Potency,[7],inactive
same,Potency,[8],inactive
same,Potency,[9],inactive
same,Potency,[10],inactive
same,outcome,[11],inactive
same,Potency,[12],inactive
same,outcome,[13],inactive
same,Potency,[14],inactive
same,outcome,[15],inactive
same,Potency,[16],inactive
same,outcome,[17],inactive
same,outcome,[18],inactive
C/C=C1/CN2CC[C@]34C(=Nc5ccccc53)[C@@H]2C[C@@H]1[C@H]4C(=O)OC,Potency,[5],inactive
same,Potency,[6],inactive
same,Potency,[7],inactive
same,Potency,[8],inactive
same,Potency,[9],inactive
same,Potency,[10],inactive
same,outcome,[11],inactive
same,Potency,[12],inactive
same,outcome,[13],inactive
same,Potency,[14],inactive
same,outcome,[15],inactive
same,Potency,[16],inactive
same,outcome,[17],inactive
same,outcome,[18],inactive
Cc1ncc(OC[C@@]2(c3cccc(F)c3)C[C@H]2C(=O)Nc2ccc(F)cn2)c(C)n1,Potency,[3],inactive
same,Potency,[4],inactive
same,Potency,[19],inactive
C[C@H](Nc1ncnc2nc[nH]c12)c1nc2ccc(F)cc2c(=O)n1-c1ccccc1,"activity change, negative = inhibition",[19],-57.8%
COc1ccc(CCNCc2ccc(OC)c3ccccc23)cc1,Potency,[1],inactive
same,Potency,[2],11.2 µM (active)
CN1CN(c2ccccc2)C2(CCN(CCCC(=O)c3ccc(F)cc3)CC2)C1=O,Potency,[1],inactive
same,Potency,[2],7.08 µM (active)
C/C=C(\C)C(=O)O[C@H]1CC2C(=C1C)[C@H]1OC(=O)[C@](C)(O)[C@]1(O)[C@H](OC(=O)CCC)C[C@@]2(C)OC(C)=O (stereo partly drawn),Potency,[2],2.2 µM (active)
NC(=O)[C@@H](CC1CC1)[C@@H](CCC(F)(F)F)C(=O)N[C@H]1N=C(c2ccccc2)c2cccc(F)c2NC1=O,Potency,[3],inactive
same,Potency,[4],inactive
same,"activity change, negative = inhibition",[19],-2.84%
